# How the values were obtained:
# Assay in all cases: DAPPL (digital affinity profiling via proximity ligation, sequencing); 10 mM Tris-HCl pH 7.5, 50 mM NaCl, 1 mM DTT, 4% glycerol, room temperature, 30 min; GST-TFs on glutathione beads, 16-mer random dsDNA library, 0.1% formaldehyde crosslink after washing; high values mean tight binding
# Details in all cases: protein: recombinant; tags: N-terminal GST; dsDNA, one strand shown
# ETV1 = ETV1 (Homo sapiens, UniProt P50549 1-477)
# Outline: (§1)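 The binding signal reported is, for every hexamer, its read frequency for a factor over its read frequency for the tag-only sample. Reads came from pools of yeast-expressed, GST-fused human transcription factors on glutathione beads, barcoded with DNA and mixed with that sample, which were incubated with 200 nmole of a random double-stranded 16-mer DNA library in Tris/NaCl/DTT/glycerol buffer at room temperature for 30 min. After washing, the pools were crosslinked with 0.1% formaldehyde, proximity-ligated with BsaI/T4 ligase for 1 h at 37 °C, PCR-amplified and sequenced on an Illumina NextSeq500.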
# ERF = target: T1, ERF (Homo sapiens, UniProt P50548 1-548)
# T1 sequence: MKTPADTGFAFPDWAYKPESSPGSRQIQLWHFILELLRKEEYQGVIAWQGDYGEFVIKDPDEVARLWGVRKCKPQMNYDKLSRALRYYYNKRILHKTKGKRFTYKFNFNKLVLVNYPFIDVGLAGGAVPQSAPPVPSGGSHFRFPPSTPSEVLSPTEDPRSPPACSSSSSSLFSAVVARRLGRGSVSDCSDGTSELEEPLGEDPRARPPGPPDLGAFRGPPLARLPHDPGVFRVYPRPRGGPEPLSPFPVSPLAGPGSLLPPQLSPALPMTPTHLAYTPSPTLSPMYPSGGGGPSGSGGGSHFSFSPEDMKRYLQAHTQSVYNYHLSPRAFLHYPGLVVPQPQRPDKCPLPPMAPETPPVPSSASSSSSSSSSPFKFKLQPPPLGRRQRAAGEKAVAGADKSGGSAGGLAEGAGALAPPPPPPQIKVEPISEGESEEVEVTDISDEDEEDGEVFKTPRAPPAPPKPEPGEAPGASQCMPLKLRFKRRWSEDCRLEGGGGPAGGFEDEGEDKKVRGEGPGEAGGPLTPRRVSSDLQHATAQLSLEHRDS
# Outline: as §1
# ETV3L = target: T2, ETV3L (Homo sapiens, UniProt Q6ZN32 1-361)
# T2 sequence: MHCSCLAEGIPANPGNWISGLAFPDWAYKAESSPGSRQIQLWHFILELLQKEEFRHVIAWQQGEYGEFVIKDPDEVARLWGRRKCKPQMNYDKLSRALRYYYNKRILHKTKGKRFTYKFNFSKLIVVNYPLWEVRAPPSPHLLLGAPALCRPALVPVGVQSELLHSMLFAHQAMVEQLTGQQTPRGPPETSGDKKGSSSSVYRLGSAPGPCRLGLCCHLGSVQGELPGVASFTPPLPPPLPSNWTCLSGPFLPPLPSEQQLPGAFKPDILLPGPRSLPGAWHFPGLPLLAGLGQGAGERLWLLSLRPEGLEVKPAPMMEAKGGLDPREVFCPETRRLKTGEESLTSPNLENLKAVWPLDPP
# Outline: as §1
# ETS2 = target: T3, ETS2 (Homo sapiens, UniProt P15036 1-469)
# T3 sequence: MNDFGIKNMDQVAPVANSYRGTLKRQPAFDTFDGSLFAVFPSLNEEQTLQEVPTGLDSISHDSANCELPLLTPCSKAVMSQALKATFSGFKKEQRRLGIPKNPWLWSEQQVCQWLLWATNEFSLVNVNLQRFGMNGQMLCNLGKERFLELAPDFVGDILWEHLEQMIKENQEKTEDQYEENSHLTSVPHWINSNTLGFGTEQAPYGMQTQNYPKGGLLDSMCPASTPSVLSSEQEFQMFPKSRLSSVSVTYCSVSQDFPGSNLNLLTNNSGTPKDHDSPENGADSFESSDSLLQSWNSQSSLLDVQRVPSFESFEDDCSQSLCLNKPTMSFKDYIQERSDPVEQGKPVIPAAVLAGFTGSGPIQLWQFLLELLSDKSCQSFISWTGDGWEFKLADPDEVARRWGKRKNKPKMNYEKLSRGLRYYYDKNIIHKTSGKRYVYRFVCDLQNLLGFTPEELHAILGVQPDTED
# Outline: as §1
# SPDEF = target: T4, SPDEF (Homo sapiens, UniProt O95238 1-335)
# T4 sequence: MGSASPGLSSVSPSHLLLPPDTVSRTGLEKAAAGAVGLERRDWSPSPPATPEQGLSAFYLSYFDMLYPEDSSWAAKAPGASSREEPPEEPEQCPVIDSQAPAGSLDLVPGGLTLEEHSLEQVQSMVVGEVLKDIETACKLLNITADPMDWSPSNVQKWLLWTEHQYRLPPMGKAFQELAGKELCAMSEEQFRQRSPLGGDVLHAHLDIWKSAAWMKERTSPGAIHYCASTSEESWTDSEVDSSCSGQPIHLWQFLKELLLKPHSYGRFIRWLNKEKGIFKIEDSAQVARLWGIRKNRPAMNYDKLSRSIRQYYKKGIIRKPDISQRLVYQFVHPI
# Outline: as §1
# ETV7 = target: T5, ETV7 (Homo sapiens, UniProt Q9Y603 1-341)
# T5 sequence: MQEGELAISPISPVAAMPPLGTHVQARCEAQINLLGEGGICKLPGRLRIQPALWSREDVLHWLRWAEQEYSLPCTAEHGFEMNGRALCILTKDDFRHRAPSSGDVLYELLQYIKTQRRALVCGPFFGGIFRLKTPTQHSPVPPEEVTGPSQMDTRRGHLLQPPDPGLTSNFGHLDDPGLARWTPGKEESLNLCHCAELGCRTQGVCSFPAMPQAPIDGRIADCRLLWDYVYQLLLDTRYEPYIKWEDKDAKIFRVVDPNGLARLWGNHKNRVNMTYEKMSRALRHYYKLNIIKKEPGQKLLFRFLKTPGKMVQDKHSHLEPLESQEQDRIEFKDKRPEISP
# Outline: as §1
# ELF5 = target: T6, ELF5 (Homo sapiens, UniProt Q9UKW6-2 1-255)
# T6 sequence: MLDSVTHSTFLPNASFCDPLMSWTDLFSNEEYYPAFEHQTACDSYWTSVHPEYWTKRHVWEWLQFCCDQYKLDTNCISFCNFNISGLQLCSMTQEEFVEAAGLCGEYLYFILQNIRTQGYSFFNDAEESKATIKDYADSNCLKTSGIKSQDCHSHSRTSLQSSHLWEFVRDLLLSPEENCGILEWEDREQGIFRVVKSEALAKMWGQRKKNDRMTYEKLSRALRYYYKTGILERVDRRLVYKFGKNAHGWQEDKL
# Outline: as §1
# ETV3 = target: T7, ETV3 (Homo sapiens, UniProt P41162-2 1-143)
# T7 sequence: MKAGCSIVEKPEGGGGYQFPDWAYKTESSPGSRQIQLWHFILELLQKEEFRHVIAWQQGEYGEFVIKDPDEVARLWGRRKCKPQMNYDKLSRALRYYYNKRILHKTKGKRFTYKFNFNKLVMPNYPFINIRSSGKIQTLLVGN
# Outline: as §1
# ETV6 = ETV6 (Homo sapiens, UniProt P41212 1-452)
# ETV6, sequence (P41212 whole entry): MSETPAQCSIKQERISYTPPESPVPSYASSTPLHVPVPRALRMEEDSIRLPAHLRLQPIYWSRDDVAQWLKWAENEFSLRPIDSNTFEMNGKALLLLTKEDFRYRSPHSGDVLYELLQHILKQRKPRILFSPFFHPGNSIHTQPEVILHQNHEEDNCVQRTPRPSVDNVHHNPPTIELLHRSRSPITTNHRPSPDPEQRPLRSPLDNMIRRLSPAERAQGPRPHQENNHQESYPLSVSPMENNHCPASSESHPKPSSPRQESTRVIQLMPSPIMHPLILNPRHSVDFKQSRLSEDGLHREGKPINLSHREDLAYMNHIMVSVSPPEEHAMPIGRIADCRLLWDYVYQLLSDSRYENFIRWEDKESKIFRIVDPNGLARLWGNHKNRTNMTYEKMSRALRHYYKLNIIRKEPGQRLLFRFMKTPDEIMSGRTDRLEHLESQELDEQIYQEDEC
# Outline: as §1
# ETV1, sequence (P50549 whole entry, the tested form may be a part): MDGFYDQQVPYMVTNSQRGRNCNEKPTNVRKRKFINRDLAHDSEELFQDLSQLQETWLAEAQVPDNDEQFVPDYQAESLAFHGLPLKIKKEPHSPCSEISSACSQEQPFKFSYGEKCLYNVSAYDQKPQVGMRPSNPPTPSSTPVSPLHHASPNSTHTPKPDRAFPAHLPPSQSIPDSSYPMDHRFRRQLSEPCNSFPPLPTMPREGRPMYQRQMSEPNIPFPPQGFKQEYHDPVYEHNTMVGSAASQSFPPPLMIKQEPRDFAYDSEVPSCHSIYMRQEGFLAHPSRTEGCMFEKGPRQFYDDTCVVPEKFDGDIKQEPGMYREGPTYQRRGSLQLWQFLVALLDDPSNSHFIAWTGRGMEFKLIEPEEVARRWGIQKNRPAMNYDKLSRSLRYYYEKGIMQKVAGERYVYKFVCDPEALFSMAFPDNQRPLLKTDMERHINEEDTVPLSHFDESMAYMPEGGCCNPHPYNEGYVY
sequence,measurement,setting,value
CAATTG,binding signal,ETV1,"1.17 fold enrichment (6-mer frequency, TF over GST control)"
same,binding signal,ERF,"1.29 fold enrichment (6-mer frequency, TF over GST control)"
same,binding signal,ETV3L,"1.2 fold enrichment (6-mer frequency, TF over GST control)"
same,binding signal,ETS2,"1.26 fold enrichment (6-mer frequency, TF over GST control)"
same,binding signal,SPDEF,"1.12 fold enrichment (6-mer frequency, TF over GST control)"
same,binding signal,ETV7,"1.32 fold enrichment (6-mer frequency, TF over GST control)"
same,binding signal,ELF5,"1.21 fold enrichment (6-mer frequency, TF over GST control)"
same,binding signal,ETV3,"1.2 fold enrichment (6-mer frequency, TF over GST control)"
same,binding signal,ETV6,"1.23 fold enrichment (6-mer frequency, TF over GST control)"

# — article PMC7862700, “An all-to-all approach to the identification of sequence-specific readers for epigenetic DNA modifications on cytosine”
